Results filed as inconclusive are left out. A number with no mark means an inactive call. The source made the active and inactive calls. Calls follow the shape of the dose curve; as a rule, active = well fitted cell-killing curve with a large enough effect; inconclusive = small, poorly fitted or top-dose-only effect; inactive = no such curve, though single readings can be large or run the other way.
assay: qHTS of pediatric cancer cell lines to identify multiple opportunities for drug repurposing: Primary screen for Rh41 cells (AID 1347108); conditions: Rh41 rhabdomyosarcoma viability, CellTiter-Glo luminescence, 48 h; series mostly up to 46 µM; activity change, negative = cytotoxic: at the top concentration; also: nearly all actives have a fitted effect of over 70% in size;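 as to activity change, negative = cytotoxic: luminescence drop marks cytotoxic hits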
Procedure, shortened: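 500-1,000 cells/well; 5 h pre-incubation 37 °C/5% CO2; compound pinned; 48 h; CellTiter-Glo, 15 min RT; luminescence. MIPE 11-pt from 0.78 nM, NPC 8-pt from 0.59 nM final. Bortezomib 2.3 µM final as positive control.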
Potency is read from the fitted curve at half-maximal effect.

SMILES | activity change, negative = cytotoxic [%] | Potency
CN(C)CCC=C1c2ccccc2COc2ccc(CC(=O)O)cc21 | 2.73 | –
Cc1c[nH]c(C=C2C(=O)Nc3ccccc32)c1CCC(=O)O | -10.5 | –
CCOC(=O)O[C@]1(C(=O)OCCl)CC[C@@H]2[C@H]3CCC4=CC(=O)C=C[C@]4(C)[C@@H]3[C@@H](O)C[C@@]21C | 26.1 | –
Cn1cc(C=C2C(=O)Nc3cccnc32)c2ccccc21 | -2.73 | –
CN(C)Cc1ccc(-c2nc3cccc4c3n2CCNC4=O)cc1 | -2.84 | –
CN(C)c1cc(NC(=O)CNC(C)(C)C)c(O)c2c1C[C@@H]1C[C@H]3[C@H](N(C)C)C(=O)C(C(N)=O)=C(O)[C@@]3(O)C(=O)C1=C2O | 15.9 | –
CCCCCN(C)CCC(O)(P(=O)(O)O)P(=O)(O)O | 9.19 | –
CCC(=O)O[C@]1(C(=O)CO)CC[C@H]2[C@@H]3CCC4=CC(=O)CC[C@]4(C)[C@@H]3CC[C@@]21C | 24.3 | –
c1ccc2c(Cc3c[nH]c4ccccc34)c[nH]c2c1 | – | 14.8 µM (active)
Clc1ccc(C(c2ccc(Cl)cc2)n2cc[n+](CC(OCc3ccc(Cl)cc3Cl)c3ccc(Cl)cc3Cl)c2)cc1 (stereo unspecified) | – | 18.7 µM (active)
Oc1ccc(C2=Cc3ccc(O)cc3OC2)cc1 | – | 5.9 µM (active)
NC(=O)c1ccc2nc(-c3ccc(Oc4ccc(Cl)cc4)cc3)[nH]c2c1 | -27.7 | –
COc1cc(NC(=O)c2ccc(-c3ccc(Cl)cc3)o2)cc(OC)c1 | – | 7.43 µM (active)
C[C@H]1[C@H](NC(=O)C(=NOC(C)(C)C(=O)O)c2csc(N)n2)C(=O)N1S(=O)(=O)O | 29.6 | –
CC(=Cc1ccccc1)C=C1SC(=S)N(CC(=O)O)C1=O | 26.2 | –
CCN(CC)C(=O)c1ccc(O)c(OC)c1 | 19.2 | –
Cn1c(N2CCCCS2(=O)=O)nc(C(=O)NCc2ccc(F)cc2)c(O)c1=O | 12.6 | –
OC[C@@H](O)[C@H](O)[C@H](O)[C@@H](O)CO | – | inactive

SMILES | activity change, negative = cytotoxic [%] | Potency
O=c1c(-c2ccc(O)cc2)coc2cc(OC3O[C@H](CO)[C@H](O)[C@H](O)[C@H]3O)cc(O)c12 (stereo partly specified) | – | 8.33 µM (active)
CC/C(=C(\c1ccccc1)c1ccc(OCCN(C)C)cc1)c1ccccc1 | 3.28 | –
N#C[C@H]1C[C@H]2C[C@@H]2N1C(=O)[C@@H](N)C12CC3CC(CC(O)(C3)C1)C2 | 12.3 | –
CC(C)C(C)C=CC(C)C1CCC2C3=CC=C4CC(O)CCC4(C)C3CCC21C (stereo unspecified) | 19.8 | –
Cc1ccc(C(C)(O)c2nc3ccccc3s2)c(C)c1 (stereo unspecified) | 6.8 | –
NC(=O)c1cccc2[nH]c(-c3ccc([C@H]4CCCN4)cc3F)nc12 | 9.07 | –
CO[C@H]1C[C@@H]2CC[C@@H](C)[C@@](O)(O2)C(=O)C(=O)N2CCCC[C@@H]2C(=O)O[C@H]([C@H](C)C[C@@H]2CC[C@H](OC(=O)C(C)(CO)CO)[C@H](OC)C2)CC(=O)[C@H](C)C=C(C)[C@@H](O)[C@@H](OC)C(=O)[C@H](C)C[C@H](C)C=CC=CC=C1C | – | 14.8 µM (active)
N#Cc1ccc(NC(=O)Nc2ccccc2Br)c2n[nH]nc12 | 15.2 | –
O=C(NOCC(O)CO)c1cc(Br)c(F)c(F)c1Nc1ccc(I)cc1F (stereo unspecified) | -8.02 | –
NCCS | 37.5 | –
NC1CCC(Nc2nc(Nc3ccc(C(=O)N4CCCCC4)cc3)c3ncn(-c4cccc(F)c4)c3n2)CC1 (stereo unspecified) | 14.6 | –
O=C(Nc1c(Cl)cncc1Cl)c1ccc(OC(F)F)c(OCC2CC2)c1 | 21.8 | –
OC[C@H]1O[C@@H](Oc2cc(O)cc(C=Cc3ccc(O)cc3)c2)[C@H](O)[C@@H](O)[C@H]1O | 9.86 | –
CO[C@H]1C=CO[C@@]2(C)Oc3c(C)c(O)c4c(O)c(c5c(c4c3C2=O)NC2(CCN(CC(C)C)CC2)N=5)=NC(=O)C(C)=CC=C[C@H](C)[C@H](O)[C@@H](C)[C@@H](O)[C@@H](C)[C@H](OC(C)=O)[C@H]1C | -10.6 | –
CN1[C@@H]2CCC[C@@H]1CC(NC(=O)c1nn(C)c3ccccc13)C2 (stereo partly specified) | 14.2 | –
CCC(CC)[C@H](NC(C)=O)[C@@H]1[C@H](O)[C@@H](C(=O)O)C[C@@H]1N=C(N)N | -4.39 | –
O=C1C[C@@H](c2ccc(O)cc2)Oc2cc(O)cc(O)c21 | 7.36 | –
CN1C[C@H]2c3ccccc3Oc3ccc(Cl)cc3[C@@H]2C1 | – | inactive

— PubChem BioAssay (NCATS)
